# PubChem BioAssay (NCATS)
# The source made the active and inactive calls. The call rests on the fitted dose curve; in most records, active means well fitted cell-killing curve with a large enough effect; inconclusive means small, poorly fitted or top-dose-only effect; inactive means flat fitted curve, though single readings scatter.
# Assay: MultiTox-Fluor Cytotoxicity Assay - LYMP1-003 - Live Cells (AID 962);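 further: cytotoxic hits lower the live-cell protease signal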
# Conditions: LYMP1-003 lymphoblastoid cells, MultiTox-Fluor live-cell protease fluorescence; series mostly up to 92.2 µM
# Excerpt: NIH Chemical Genomics Center [NCGC]
# NIH Molecular Libraries Screening Centers Network [MLSCN]
# National Institutes of Environmental Health Sciences [NIEHS]
# National Toxicology Program [NTP]
# We have developed a 1536-well cell-based assay for quantitative high throughput screening (qHTS) against a number of cell lines to determine in vitro cytotoxicity of small molecules. This particular assay uses a human lymphoblastoid cell line (LYMP1-003) purchased from Coriell Institute.
# NCGC Assay Protocol Summary:
# The MultiTox-Fluor Cytotoxicity Assay (Promega) is a homogeneous method to simultaneously measure the relative number of live and dead cells in culture by detecting changes in cell membrane integrity. There are two fluorogenic peptide substrates in the assay reagent. Viable cells are determined when the cell-permeant substrate (GF-AFC) enters the cell and is cleaved by protease from live cells resulting in liberated fluorophore. This live-cell protease activity restricted to viable cells is proportional to cell number. The dead cells are determined by using fluorogenic cell-impermeant peptide substrate (bis-AAF-R110) which cleaved by dead cell proteases leaking from damaged cell membrane.
# Using the MultiTox-Fluor Cytotoxicity Assay, the relative number of live cells was measured in the lymphoblastoid cell line with complete culture medium following compound treatment for 16 hours. The assay was performed in opaque black Kalypsys 1536-well plates. In the screen, tetraoctylammonium bromide was used as positive control. Library compounds were measured for their ability to cause acute toxicity in the cell line, as reflected by a decrease in live cell protease activity, in a concentration-dependent manner. […] AC50 values were determined from concentration-response data modeled with the standard Hill equation.
# qHTS protocol for MultiTox-Fluor Cytotoxicity assay
# [Step] [Parameter] [Value] [Description]
# 1. Reagent; 5 uL; 2500 lymphoblastoid cells/well
# 2. Time; 5 hr; 37 C incubation
# 4. Controls; 23 nL; Tetraoctylammonium bromide 6.4pM to 92 uM
# 5. Time; 16 hr; 37 C incubation
# 6. Reagent; 5 uL; MuliTox-Fluor Assay reagent
# 7. Time; 60 min; Room Temperature
# 8. Detection; live-cell fluorescence (Ex/Em=405/510); EnVision plate reader
# Keywords: cell viability, cytotoxicity, lymphoblastoid cell line, fluorescence, NTPHTS, NTPHTS_NCGC, NIEHS, EPA, DSSTox, MLSMR, MLSCN, NIH Roadmap, qHTS, NCGC
row,Compound,outcome
1,Nc1ccn([C@H]2CC[C@@H](CO)O2)c(=O)n1,inactive
2,CC(C)NCC(O)c1ccc(O)c(O)c1 (stereo not given),inactive
3,CC(C)C(=O)Nc1ccc([N+](=O)[O-])c(C(F)(F)F)c1,inactive
4,Cc1cn([C@H]2C=C[C@@H](CO)O2)c(=O)[nH]c1=O,inactive
5,Cn1c(=O)c2c(ncn2C)n(C)c1=O,inactive
6,COc1ccc2c(c1)c(CC(=O)O)c(C)n2C(=O)c1ccc(Cl)cc1,inactive
7,Clc1ccc(C(c2ccccc2Cl)C(Cl)Cl)cc1 (stereo not given),inactive
8,CC(COc1ccccc1)N(CCCl)Cc1ccccc1 (stereo not given),inactive
9,NCCS(=O)(=O)O,inactive
10,Cn1c(=O)c2[nH]cnc2n(C)c1=O,inactive
11,Nc1c2c(nc3ccccc13)CCCC2,inactive
12,O=c1[nH]cc(F)c(=O)[nH]1,inactive
13,CCC1(c2ccccc2)C(=O)NCNC1=O,inactive
14,O=c1c(-c2ccc(O)cc2)coc2cc(O)cc(O)c12,inactive
15,COc1ccc2[nH]cc(CCNC(C)=O)c2c1,inactive
16,Cc1cn([C@H]2C[C@H](N=[N+]=[N-])[C@@H](CO)O2)c(=O)[nH]c1=O,inactive
17,N[C@@H](Cc1c[nH]c2ccc(O)cc12)C(=O)O,inactive
18,COc1ccc(CCN(C)CCCC(C#N)(c2ccc(OC)c(OC)c2)C(C)C)cc1OC (stereo not given),inactive
19,NS(=O)(=O)c1cc2c(cc1Cl)NCNS2(=O)=O,inactive
20,Cc1ccc(-c2cc(C(F)(F)F)nn2-c2ccc(S(N)(=O)=O)cc2)cc1,inactive
